Active and inactive are the calls of the source. The calls were made as follows: active = hit-call score of the fitted dose curve at least 0.9, where 1 is the maximum; inactive = score below 0.9.
What was measured:
Conditions in all cases: mRNA level, 48 h; actives raise or lower the signal
BCL2L11 (gene 10018) = assay: LTEA_HepaRG_BCL2L11: Life Technologies and Expression Analysis (LTEA) Assay for Bcl-2 (BCL2L11) gene using HepaRG (AID 2283473)
Procedure, shortened: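 Read-out is BCL2L11 transcript level by qRT-PCR, normalized to three housekeeping genes and fitted bidirectionally against 0.5% DMSO vehicle. HepaRG cells received chemicals for 48 h in serum-free induction medium, 100 uM down in half-log dilutions.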

[1] = read-out: Apolipoprotein A-V (APOA5) gene, APOA5 (gene 116519); assay: LTEA_HepaRG_APOA5: Life Technologies and Expression Analysis (LTEA) Assay for Apolipoprotein A-V (APOA5) gene using HepaRG (AID 2283474)
Procedure, shortened: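 Readout is APOA5 transcript level by qRT-PCR on Fluidigm dynamic arrays, normalized to three housekeeping genes. HepaRG cultures received chemicals for 48 h at up to 100 uM (half-log steps, 0.5% DMSO), with gain or loss scored relative to DMSO.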

[2] = read-out: Apoptosis regulator Bcl-2 (Homo sapiens) (UniProt P10415); assay: LTEA_HepaRG_BCL2: Life Technologies and Expression Analysis (LTEA) Assay for Bcl-2 gene using HepaRG (AID 2283475)
Procedure, shortened: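 Differentiated human HepaRG cells in serum-free induction medium exposed 48 h, in duplicate, to 8-point half-log series from 100 uM in 0.5% DMSO. BCL2 mRNA by qRT-PCR (TaqMan/Fluidigm), normalized to ACTB, GAPDH, POLR2A; bidirectional fit against DMSO.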

[3] = read-out: Bcl-2 (BID) gene, BID (gene 637); assay: LTEA_HepaRG_BID: Life Technologies and Expression Analysis (LTEA) Assay for Bcl-2 (BID) gene using HepaRG (AID 2283476)
Procedure, shortened: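 Gene expression by qRT-PCR in HepaRG cells after 48 h exposure, duplicate wells, eight half-log concentrations topping at 100 uM in 0.5% DMSO. Normalized to ACTB, GAPDH, POLR2A; bidirectional fitting relative to DMSO.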

Caspase-3 (Homo sapiens) = Caspase-3 (Homo sapiens) (UniProt P42574); assay: LTEA_HepaRG_CASP3: Life Technologies and Expression Analysis (LTEA) Assay for cysteine-aspartic acid protease (CASP3) using HepaRG (AID 2283477)
Chain of Caspase-3 (Homo sapiens) (P42574 whole entry, looked up): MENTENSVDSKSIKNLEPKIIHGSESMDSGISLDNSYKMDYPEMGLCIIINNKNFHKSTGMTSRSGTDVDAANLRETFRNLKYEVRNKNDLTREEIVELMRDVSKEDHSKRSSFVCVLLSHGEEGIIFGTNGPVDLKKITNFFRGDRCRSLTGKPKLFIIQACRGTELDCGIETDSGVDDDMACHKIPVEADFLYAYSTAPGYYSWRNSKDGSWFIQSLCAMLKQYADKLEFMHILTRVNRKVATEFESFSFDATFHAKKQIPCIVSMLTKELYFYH
Procedure, shortened: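 Read-out is CASP3 mRNA level by TaqMan qRT-PCR in human HepaRG cells after 48 h chemical exposure. Eight half-log concentrations topping at 100 uM were tested in 0.5% DMSO; gain or loss was fitted relative to DMSO.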

[4] = read-out: Cytochrome P450 (CYP24A1), CYP24A1 (gene 1591); assay: LTEA_HepaRG_CYP24A1: Life Technologies and Expression Analysis (LTEA) Assay for Cytochrome P450 (CYP24A1) using HepaRG (AID 2283478)
Procedure, shortened: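 HepaRG, 48 h chemical exposure, 8-pt half-log CRC from 100 uM, 0.5% DMSO vehicle, duplicates. Endpoint: CYP24A1 mRNA by Fluidigm TaqMan qRT-PCR, normalized ACTB/GAPDH/POLR2A; gain/loss fit vs DMSO.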

[5] = read-out: cysteine-aspartic acid protease (CASP8), CASP8 (gene 841); assay: LTEA_HepaRG_CASP8: Life Technologies and Expression Analysis (LTEA) Assay for cysteine-aspartic acid protease (CASP8) using HepaRG (AID 2283480)
Procedure, shortened: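 HepaRG, 48 h exposure, duplicate wells; 8 conc, half-log from 100 uM, 0.5% DMSO. Serum-free induction medium. CASP8 mRNA by TaqMan qRT-PCR, norm. ACTB/GAPDH/POLR2A; gain/loss fitted vs DMSO.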

[6] = read-out: Cytochrome P450 (CYP2B6), CYP2B6 (gene 1555); assay: LTEA_HepaRG_CYP2B6: Life Technologies and Expression Analysis (LTEA) Assay for Cytochrome P450 (CYP2B6) using HepaRG (AID 2283481)
Procedure, shortened: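 HepaRG cells plated 48 h, switched to serum-free induction medium, then dosed 48 h (8 points, half-log from 100 uM, 0.5% DMSO). RNA isolated; CYP2B6 expression measured by qRT-PCR; gain or loss fitted relative to DMSO.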

CYP2C8 (gene 1558) = assay: LTEA_HepaRG_CYP2C8: Life Technologies and Expression Analysis (LTEA) Assay for CYP2C8 using HepaRG (AID 2283483)
Procedure, shortened: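 CYP2C8 mRNA induction or loss, by qRT-PCR normalized to ACTB/GAPDH/POLR2A, is read in HepaRG cells after 48 h treatment. Concentrations run from 100 uM down in half-log dilutions, with 0.5% DMSO as vehicle and baseline.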

CYP2C9 (gene 1559) = assay: LTEA_HepaRG_CYP2C9: Life Technologies and Expression Analysis (LTEA) Assay for CYP2C9 using HepaRG (AID 2283484)
Procedure, shortened: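 Cells plated 48 h, switched to serum-free induction medium, then treated in duplicate for 48 h at eight concentrations (max 100 uM, 0.5% DMSO). RNA then analysed by qRT-PCR for CYP2C9; curves fitted in both directions relative to DMSO.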

CYP2E1 (gene 1571) = assay: LTEA_HepaRG_CYP2E1: Life Technologies and Expression Analysis (LTEA) Assay for CYP2E1 using HepaRG (AID 2283485)
Procedure, shortened: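 HepaRG cells, plated 48 h, then exposed 48 h in serum-free induction medium to eight half-log concentrations from 100 uM in 0.5% DMSO, duplicate. CYP2E1 mRNA by qRT-PCR, normalized to ACTB/GAPDH/POLR2A; bidirectional fit versus DMSO.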

CYP4A11 (gene 1579) = assay: LTEA_HepaRG_CYP4A11: Life Technologies and Expression Analysis (LTEA) Assay for CYP4A11 using HepaRG (AID 2283486)
Procedure, shortened: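 HepaRG, 48 h chem exposure, 8 conc (100 uM top, half-log), 0.5% DMSO vehicle; qRT-PCR readout, housekeeping-gene normalized; bidirectional curve fit vs DMSO baseline.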

[7] = read-out: DNA damage-inducible transcript 3 (DDIT3), DDIT3 (gene 1649); assay: LTEA_HepaRG_DDIT3: Life Technologies and Expression Analysis (LTEA) Assay for DNA damage-inducible transcript 3 (DDIT3) using HepaRG (AID 2283488)
Procedure, shortened: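 HepaRG cells, 48 h after plating, exposed 48 h in serum-free induction medium to 8 half-log concentrations up to 100 uM in 0.5% DMSO, in duplicate. DDIT3 mRNA measured by TaqMan qRT-PCR, normalized to ACTB, GAPDH and POLR2A. Fitted bidirectionally against DMSO.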

[8] = read-out: Pro-epidermal growth factor (Homo sapiens) (UniProt P01133); assay: LTEA_HepaRG_EGF: Life Technologies and Expression Analysis (LTEA) Assay for Epidermal growth factor (EGF) using HepaRG (AID 2283489)
Procedure, shortened: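 HepaRG, 48 h dosing, 100 uM top, half-log x8, 0.5% DMSO. Readout: TaqMan qRT-PCR (Fluidigm array), housekeeping-normalized. Gain or loss of signal fit vs DMSO.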

[9] = read-out: Ezrin (EZR), EZR (gene 7430); assay: LTEA_HepaRG_EZR: Life Technologies and Expression Analysis (LTEA) Assay for Ezrin (EZR) using HepaRG (AID 2283491)
Procedure, shortened: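 Differentiated human HepaRG cells, 48 h after plating, were exposed in serum-free induction medium for 48 hours to eight half-log concentrations up to 100 uM in 0.5% DMSO. EZR mRNA was measured by TaqMan qRT-PCR, normalized to ACTB, GAPDH and POLR2A, and fitted bidirectionally against DMSO.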

[10] = read-out: Cytochrome P450 3A7 (Homo sapiens) (UniProt P24462); assay: LTEA_HepaRG_CYP3A7: Life Technologies and Expression Analysis (LTEA) Assay for CYP3A7 using HepaRG (AID 2283492)
Procedure, shortened: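 Human HepaRG liver cells, 48 h post-plating, switched to serum-free induction medium and exposed in duplicate for 48 h. Dosing: 100 uM top, half-log dilutions, 8 points, 0.5% DMSO vehicle. Read-out: CYP3A7 mRNA, gain or loss fitted against DMSO baseline.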

[11] = read-out: Cytochrome P450 3A4 (Homo sapiens) (UniProt P08684); assay: LTEA_HepaRG_CYP3A4: Life Technologies and Expression Analysis (LTEA) Assay for CYP3A4 using HepaRG (AID 2283487)
Procedure, shortened: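 Differentiated HepaRG cells in serum-free induction medium exposed in duplicate for 48 h to 8 half-log concentrations up to 100 uM in 0.5% DMSO. CYP3A4 mRNA measured by qRT-PCR normalized to ACTB, GAPDH and POLR2A; bidirectional fit versus DMSO.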

[12] = read-out: Cytochrome P450 2C19 (Homo sapiens) (UniProt P33261); assay: LTEA_HepaRG_CYP2C19: Life Technologies and Expression Analysis (LTEA) Assay for CYP2C19 using HepaRG (AID 2283482)
Procedure, shortened: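 Transcript levels of CYP2C19 were quantified by qRT-PCR after HepaRG cells were treated for 48 hours with test chemicals up to 100 uM (eight half-log concentrations, 0.5% DMSO vehicle). Gain or loss of signal was fitted relative to DMSO.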

Chain of Apoptosis regulator Bcl-2 (Homo sapiens) (P10415 whole entry, looked up): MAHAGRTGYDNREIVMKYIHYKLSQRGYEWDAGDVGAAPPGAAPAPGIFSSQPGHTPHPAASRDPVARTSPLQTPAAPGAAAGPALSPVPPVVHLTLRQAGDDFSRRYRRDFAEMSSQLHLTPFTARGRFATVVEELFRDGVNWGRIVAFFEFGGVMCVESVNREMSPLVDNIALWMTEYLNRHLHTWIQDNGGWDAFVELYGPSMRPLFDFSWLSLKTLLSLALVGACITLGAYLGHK
Chain of Cytochrome P450 3A7 (Homo sapiens) (P24462 whole entry, looked up): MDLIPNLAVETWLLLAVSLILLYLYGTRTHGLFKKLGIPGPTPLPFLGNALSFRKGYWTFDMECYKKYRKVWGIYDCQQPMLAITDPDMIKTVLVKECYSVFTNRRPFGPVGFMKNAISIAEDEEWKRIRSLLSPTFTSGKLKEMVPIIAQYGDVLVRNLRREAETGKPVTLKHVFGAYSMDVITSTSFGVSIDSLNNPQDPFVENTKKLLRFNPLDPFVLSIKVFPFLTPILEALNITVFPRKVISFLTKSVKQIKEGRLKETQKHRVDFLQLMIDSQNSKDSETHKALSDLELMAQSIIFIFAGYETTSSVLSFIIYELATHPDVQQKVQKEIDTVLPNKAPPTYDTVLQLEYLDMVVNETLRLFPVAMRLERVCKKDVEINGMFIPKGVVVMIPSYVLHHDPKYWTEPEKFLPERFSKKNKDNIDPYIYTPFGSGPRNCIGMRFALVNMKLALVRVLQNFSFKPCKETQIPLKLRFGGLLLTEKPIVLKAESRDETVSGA
Chain of Cytochrome P450 3A4 (Homo sapiens) (P08684 whole entry, looked up): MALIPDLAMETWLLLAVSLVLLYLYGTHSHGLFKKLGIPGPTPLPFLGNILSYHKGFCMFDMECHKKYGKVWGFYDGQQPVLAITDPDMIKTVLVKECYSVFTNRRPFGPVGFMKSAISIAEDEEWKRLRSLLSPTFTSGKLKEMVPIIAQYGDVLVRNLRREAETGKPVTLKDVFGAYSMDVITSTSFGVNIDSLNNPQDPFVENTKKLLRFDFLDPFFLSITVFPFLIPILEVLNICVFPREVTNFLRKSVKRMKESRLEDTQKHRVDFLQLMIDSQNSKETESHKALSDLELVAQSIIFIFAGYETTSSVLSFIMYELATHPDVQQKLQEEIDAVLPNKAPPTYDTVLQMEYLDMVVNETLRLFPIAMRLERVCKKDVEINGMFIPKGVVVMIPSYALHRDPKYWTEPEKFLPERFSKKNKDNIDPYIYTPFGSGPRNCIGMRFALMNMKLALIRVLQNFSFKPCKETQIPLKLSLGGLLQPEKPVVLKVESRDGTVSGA
Chain of Cytochrome P450 2C19 (Homo sapiens) (P33261 whole entry, looked up): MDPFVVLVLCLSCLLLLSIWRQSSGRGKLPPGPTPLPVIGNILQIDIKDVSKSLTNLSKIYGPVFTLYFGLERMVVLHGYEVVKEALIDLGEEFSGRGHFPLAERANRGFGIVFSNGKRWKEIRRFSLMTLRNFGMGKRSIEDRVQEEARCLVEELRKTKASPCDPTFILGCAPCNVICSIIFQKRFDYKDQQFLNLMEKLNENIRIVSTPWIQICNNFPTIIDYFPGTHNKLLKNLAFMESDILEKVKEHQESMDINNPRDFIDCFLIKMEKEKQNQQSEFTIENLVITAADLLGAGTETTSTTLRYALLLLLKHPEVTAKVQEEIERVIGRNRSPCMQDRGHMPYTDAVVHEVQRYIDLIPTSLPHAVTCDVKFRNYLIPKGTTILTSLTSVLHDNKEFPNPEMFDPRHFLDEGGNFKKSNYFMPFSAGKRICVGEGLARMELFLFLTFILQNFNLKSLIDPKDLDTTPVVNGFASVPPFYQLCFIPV

How did the outcome (BCL2L11 (gene 10018)) turn out when `OC[C@H]1O[C@@H]2O[C@H]3[C@H](O)[C@@H](O)[C@@H](O[C@H]4[C@H](O)[C@@H](O)[C@@H](O[C@H]5[C@H](O)[C@@H](O)[C@@H](O[C@H]6[C@H](O)[C@@H](O)[C@@H](O[C@H]7[C@H](O)[C@@H](O)[C@@H](O[C@H]1[C@H](O)[C@H]2O)O[C@@H]7CO)O[C@@H]6CO)O[C@@H]5CO)O[C@@H]4CO)O[C@@H]3CO` was run?
Its outcome is “inactive”.

And the outcome [1]?
Its outcome is “inactive”.

And the outcome [2]?
Its outcome is “inactive”.

And the outcome [3]?
Its outcome is “inactive”.

What about the outcome (Caspase-3 (Homo sapiens)) of the same molecule?
Its outcome is “inactive”.

And the outcome [4]?
The outcome was “inactive”.

And the outcome [5]?
The outcome was “inactive”.

And the outcome [6]?
Its outcome is “inactive”.

And the outcome (CYP2C8 (gene 1558))?
Its outcome is “inactive”.

And the outcome (CYP2C9 (gene 1559))?
Its outcome is “inactive”.

And the outcome (CYP2E1 (gene 1571))?
The outcome was “inactive”.

What about the outcome (CYP4A11 (gene 1579)) of the same molecule?
Its outcome is “inactive”.

And the outcome [7]?
Its outcome is “inactive”.

And the outcome [8]?
Its outcome is “inactive”.

What about the outcome [9] of the same molecule?
Its outcome is “inactive”.

And the outcome [10]?
The outcome was “inactive”.

How did the outcome (BCL2L11 (gene 10018)) turn out when `O=C(O)c1cccc(C[C@@H]2COc3ccc(OCc4nc5cc(F)ccc5s4)cc3[C@@H]2O)c1` was run?
The outcome was “inactive”.

What about the AC50 [1] of the same molecule?
The AC50 was 81.1 µM (active).

And the outcome [2]?
The outcome was “inactive”.

And the outcome [3]?
Its outcome is “inactive”.

And the outcome (Caspase-3 (Homo sapiens))?
The outcome was “inactive”.

And the outcome [4]?
The outcome was “inactive”.

What about the outcome [5] of the same molecule?
Its outcome is “inactive”.

What about the AC50 [6] of the same molecule?
Its AC50 is 92 µM (active).

What about the AC50 (CYP2C8 (gene 1558)) of the same molecule?
The AC50 was 84.2 µM (active).

And the AC50 (CYP2C9 (gene 1559))?
The AC50 was 81.6 µM (active).

And the AC50 (CYP2E1 (gene 1571))?
The AC50 was 71.7 µM (active).

What about the AC50 (CYP4A11 (gene 1579)) of the same molecule?
The AC50 was 85.9 µM (active).

What about the AC50 [11] of the same molecule?
The AC50 was 78.2 µM (active).

And the outcome [7]?
Its outcome is “inactive”.

And the outcome [8]?
Its outcome is “inactive”.

What about the outcome [9] of the same molecule?
The outcome was “inactive”.

What about the AC50 [10] of the same molecule?
Its AC50 is 82.2 µM (active).

Which outcome (BCL2L11 (gene 10018)) does the source give for `OCC(CO)(CO)CO` here?
Its outcome is “inactive”.

And the outcome [1]?
The outcome was “inactive”.

What about the outcome [2] of the same molecule?
Its outcome is “inactive”.

What about the outcome [3] of the same molecule?
Its outcome is “inactive”.

What about the outcome (Caspase-3 (Homo sapiens)) of the same molecule?
The outcome was “inactive”.

What about the outcome [4] of the same molecule?
The outcome was “inactive”.

And the outcome [5]?
The outcome was “inactive”.

What about the outcome [6] of the same molecule?
Its outcome is “inactive”.

And the outcome [12]?
The outcome was “inactive”.

And the outcome (CYP2C8 (gene 1558))?
The outcome was “inactive”.

And the outcome (CYP2C9 (gene 1559))?
Its outcome is “inactive”.

What about the outcome (CYP2E1 (gene 1571)) of the same molecule?
The outcome was “inactive”.

What about the outcome (CYP4A11 (gene 1579)) of the same molecule?
The outcome was “inactive”.

What about the outcome [11] of the same molecule?
The outcome was “inactive”.

And the outcome [7]?
The outcome was “inactive”.

What about the outcome [9] of the same molecule?
The outcome was “inactive”.

And the outcome [10]?
Its outcome is “inactive”.

Which outcome (BCL2L11 (gene 10018)) does the source give for `Cn1cc[nH]c1=S` here?
Its outcome is “inactive”.

What about the outcome [1] of the same molecule?
Its outcome is “inactive”.

And the outcome [2]?
The outcome was “inactive”.

And the outcome [3]?
The outcome was “inactive”.

What about the outcome (Caspase-3 (Homo sapiens)) of the same molecule?
Its outcome is “inactive”.

And the outcome [4]?
Its outcome is “inactive”.

What about the outcome [5] of the same molecule?
Its outcome is “inactive”.

What about the outcome [6] of the same molecule?
The outcome was “inactive”.

And the outcome (CYP2C8 (gene 1558))?
Its outcome is “inactive”.

What about the outcome (CYP2C9 (gene 1559)) of the same molecule?
Its outcome is “inactive”.

What about the outcome (CYP2E1 (gene 1571)) of the same molecule?
The outcome was “inactive”.

What about the outcome (CYP4A11 (gene 1579)) of the same molecule?
The outcome was “inactive”.

What about the outcome [7] of the same molecule?
The outcome was “inactive”.

What about the outcome [8] of the same molecule?
The outcome was “inactive”.

And the outcome [9]?
The outcome was “inactive”.

Reference: PubChem BioAssay (EPA / NIEHS)
